ATXN2 expr inh: inhibitors of ATXN2 expression; HEK-293 ATXN2-luciferase reporter, luminescence, 24 h; Potency, µM (series often up to 57 µM), without a hit: at the highest dose activity change, negative = inhibition, usual class: inhibitors; 0.72% of 360,000 active; AID 1745845; note: % is set by controls: 0 for no effect and ±100 for the full control effect; nearly all actives have a fitted effect of over 55% in size
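ATXN2-luciferase reporter cells (luciferase flanked by upstream and downstream ATXN2 gene portions) were treated 24 h at 37 °C with compounds at up to 57 uM. SteadyGlo luminescence gave expression; GF-AFC fluorescence gave viability.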
HepG2 viability: HepG2 cytotoxicity, counter-screen for TGF-b inhibitors. 0.76% of 410,000 active. Potency, µM (doses to about 46.1 µM), without a hit: at the highest dose activity change, negative = cytotoxicity, actives largely listed as cytotoxic. HepG2 CAGA-GFP viability, ATP luminescence, 18 h
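CellTiter-Glo luminescence gave cytotoxicity after 18 hours at 37 degrees C. The cells were HepG2 CAGA-GFP in 1% FBS DMEM, stimulated with 500 pg/mL TGF-beta after compound addition. %Activity was normalised to no-cell wells (complete cell-killing) and DMSO (no toxicity), and curves were fitted and classified.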
ATXN viability: reduces viability in counter-screen for ATXN expression inhibitors; S2 cells (HEK-293 line with an ATXN2-luciferase reporter) viability, CellTiter-Fluor protease fluorescence, 24 h; Potency, µM (highest dose often 56.7 µM), hits mostly cytotoxic; 0.49% of 400,000 active; AID 651635; note: nearly all actives have a fitted effect of over 40% in size
HT1080-NT tox: kills 2HG-producing HT-1080-NT fibrosarcoma cells | AID 686970 | Potency, µM (series often up to 46.1 µM), for the others: at the top dose activity, negative = less viability, actives largely listed as cytotoxic | 1.6% of 360,000 active | HT-1080-NT fibrosarcoma viability, CellTiter-Glo ATP luminescence, 48 h;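 note: NT is the 2HG producing partner of a matched IDH1 knockdown line; 0% = DMSO-treated cells and -100% = media-only wells without cells; nearly all actives have a fitted effect of over 55% in size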
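Luminescent CellTiter-Glo readout after 48 hours of compound exposure at 37 degrees C defined viability of HT-1080-NT cells. Activity was normalized to DMSO wells and cell-free media wells; concentration-response curves were fitted and assigned curve classes.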
TGFb inhibitor: TGF-b pathway inhibition. HepG2 CAGA-GFP TGF-b/SMAD3 reporter, GFP fluorescence, 18 h; TGF-beta stimulated, 500 pg/mL final. Potency, µM (highest dose often 46.1 µM), inactives show top-dose activity, negative = inhibition, usual class: inhibitors. 1.2% of 410,000 active. AID 588855; note: % is set by controls: 0 for no effect and ±100 for the full control effect; nearly all actives have a fitted effect of over 65% in size
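Cell-based qHTS in HEPG2 carrying a CAGA-GFP Smad reporter; compounds added before 500 pg/mL final TGF-beta, 18 h incubation at 37 degrees C, GFP fluorescence quantified per cell by imaging cytometry.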
HT1080 IDH1KD tx: HT-1080 IDH1 knockdown cell toxicity (counter line). HT-1080 IDH1 knockdown viability, ATP luminescence, 48 h. 2% of 360,000 active. AID 686971. Potency, µM (doses to about 46.1 µM), for inactives: at the highest dose activity, negative = toxicity, most hits filed as cytotoxic;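 note: 0% = DMSO wells and -100% = cell-free medium wells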
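CellTiter-Glo luminescence after 48 h compound exposure at 37 degrees C of IDH1-knockdown HT-1080 cells in 5% FBS RPMI. %Activity scaled between DMSO wells and cell-free media wells, with curves fitted and assigned curve classes.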
The depositor's hits bear a star; i = inactive; ? = inconclusive; nt = no result shown; ! = a repeat was not active; [ ] = another dose, or the depositor's remark. Only some compounds are listed: those with a hit (about 3.8% of all), similar ones and a draw of the others. Calls come from the whole dose curve; as a rule, active = well fitted curve in the direction sought with a large enough effect; inconclusive = small, poorly fitted or top-dose-only effect, or another doubt; inactive = no such curve, though single readings can be large; an effect the other way counts as inactive or inconclusive. Potency is the fitted concentration of half-maximal effect.

SMILES	ATXN2 expr inh	HepG2 viability	ATXN viability	HT1080-NT tox	TGFb inhibitor	HT1080 IDH1KD tx
COc1ccc(CN2CCc3c([nH]c4ccccc34)C2)cc1Br	nt	-34.8%	?	-15.1%	?	-18.5%
Cc1cn2cc(C(=O)N(C)CCO)cc(N[C@@H]3CCOc4cccc(C)c43)c2n1	2.8%	nt	nt	nt	nt	nt
CCCC(CCC)C(N)=O	nt	nt	i	nt	nt	nt
CCCN(CCC)CCNC(=O)C1CCN(Cc2nc(-c3ccc(Cl)cc3)oc2C)CC1	?	-27.7%	15.8µM*	-17.6%	7.1%	-22.2%
CC1CCN(Cc2c(C(=O)N/N=C/c3ccc(C(F)(F)F)cc3)nnn2-c2nonc2N)CC1	-6.7%	-53.2%	i	?	?	25.9µM*
COC(=O)C1=C(C)NC2=C(C(=O)CC(c3cccs3)C2)C1c1ccsc1 (configuration not stated)	-24.5%	-12.1%	?	-6.7%	-12.6%	?
CC(NC(=O)Cn1ncc(Cl)c(Cl)c1=O)C12CC3CC(CC(C3)C1)C2 (configuration not stated)	?	2.6%	17.8µM*	18.4µM*	-5.4%	10.3µM*
Cc1ccc(NC(=O)C(=Cc2ccc(C(=O)O)cc2)C(=O)Nc2ccc(C)cc2C)c(C)c1	nt	10µM*	?	14.6µM*	7.08µM*	11.6µM*
O=C(Cn1ncc2ccsc2c1=O)N1CCN(c2ccccc2F)CC1	4.5%	-0.5%	i	nt	12.4%	nt
COc1ccc(C=C2C=C(C(C)(C)C)C(=O)C(C(C)(C)C)=C2)cc1OC	?	-49.0%	i	11.6µM*	?	18.4µM*
O=C(CC1Nc2cccc3cccc(c23)NC1=O)Nc1ccccc1 (configuration not stated)	-8.3%	-7.2%	i	-5.4%	2.0%	-4.9%
Cc1[nH]c2ccccc2c1/C=C/c1ccc2ccccc2n1	nt	10µM*	nt	nt	0.2%	nt
O=C(CSC1CS(=O)(=O)c2cc([N+](=O)[O-])ccc21)NNC(=O)c1ccc(Cl)cc1 (configuration not stated)	-24.8%	-67.4%	i	-9.0%	12.6µM*	5.2%
O=C(N/N=C/c1cc([N+](=O)[O-])ccc1Cl)c1cc(-c2ccccc2)nc2ccccc12	-4.2%	-5.2%	i	9.9%	4.1%	5.7%
Cc1nn(C)c(C)c1CN(C)S(=O)(=O)c1ccc(F)cc1	-12.6%	-14.8%	i	-13.0%	-9.9%	?
COc1ccc(C(NC(=O)COc2ccc(C#N)cc2)c2ccc(OC)cc2)cc1	nt	1.3%	nt	nt	-0.8%	nt
COC(=O)c1ccc2nc(-c3ccc(F)cc3)c(Cc3ccccc3OC)n2c1	-12.2%	nt	?	12.6%	nt	9.4%
N#C/C(=C\c1cccc(NC(=O)c2ccccc2Cl)c1)C(=O)NCCc1ccccc1	-37.3%	11.2µM*	i	?	?	?
COc1ccc(-n2nnnc2-c2cccc(OC)c2)cc1	4.1%	-3.0%	?	?	-22.4%	1.64µM*
Cc1cc(C(=O)N/N=C/c2cc([N+](=O)[O-])ccc2O)c2ccccc2n1	?	-25.2%	?	?	?	?
N#Cc1nc(NCC(F)F)nc(Nc2cc(F)cc(F)c2)n1	11.2µM*	-78.7%	?	nt	15.8µM*	nt
N#CC1=C(N)N2C(=C(C#N)C1c1ccc(Br)cc1)Nc1ccccc12 (configuration not stated)	?	-43.1%	nt	?	2.82µM*	?
COCc1ccc(CN2Cc3cc(Cl)ccc3OC(C)C2)o1 (configuration not stated)	nt	nt	i	nt	nt	nt
CCCSc1nsc(NC(=O)CC)n1	1.2%	-20.2%	i	8.5%	?	-3.5%
Cc1ccc(NC(=O)CSc2ccc3nnc(CCNS(=O)(=O)c4ccccc4)n3n2)cc1Cl	nt	-0.5%	nt	nt	32.9%	nt
SMILES	ATXN2 expr inh	HepG2 viability	ATXN viability	HT1080-NT tox	TGFb inhibitor	HT1080 IDH1KD tx
O=C(CN1C(=O)C2(SCC(=O)N2c2cccc(Cl)c2)c2ccccc21)NCc1ccccc1 (configuration not stated)	-24.5%	-12.2%	i	nt	-21.0%	nt
Cc1ccsc1/C=C/c1ccc2ccccc2n1	7.8%	-64.1%	i	-7.1%	-23.6%	-7.2%
COc1ccc(N(C(=O)c2ccccc2C)S(=O)(=O)c2cccs2)cc1	-12.6%	-4.1%	i	0.92µM*	-18.1%	0.92µM*
O=C(NC1CCCCC1)C(CCc1ccccc1)N1CCOCC1 (configuration not stated)	-15.3%	-19.4%	i	26.4%	-18.4%	15.4%
CC(C)(C)NC(=O)C(c1ccc(C(F)(F)F)cc1)n1c(=O)c(-c2cc3ccccc3[nH]2)nc2ccccc21 (configuration not stated)	nt	nt	nt	?	nt	20.6µM*
Cc1ccc(-c2nnc3ccccc3c2C(=O)Nc2cccc(C(F)(F)F)c2)cc1	nt	-6.9%	nt	nt	-19.2%	nt
CCC1CN(CC(=O)NCc2cc(C)n(C)n2)Cc2cc(OC)ccc2O1 (configuration not stated)	nt	nt	i	nt	nt	nt
Cc1cccc(Oc2nc3ccccn3c(=O)c2/C=C(\C#N)c2nc3ccccc3s2)c1C	10.9%	-3.4%	i	nt	2.0%	nt
COCCC1CCCCN1C(=O)c1cc(COc2ccc(C)nc2)on1 (configuration not stated)	6.2%	-3.8%	i	20.6µM*	-10.2%	-9.8%
C[N+]1(CC(=O)c2c3ccccc3cc3ccccc23)CCOCC1	nt	-24.5%	nt	nt	3.3%	nt
COC(=O)/C=C/c1ccccc1S(=O)(=O)N(Cc1ccccc1)Cc1ccco1	-20.7%	-6.7%	?	4.61µM*	?	4.61µM*
Nc1nc(N)c2cc(S(=O)(=O)c3ccc4ccccc4c3)ccc2n1	nt	-74.6%	i	8.2µM*	?	3.26µM*
Cc1cccc2sc(N(CCCN(C)C)C(=O)CN3C(=O)c4ccccc4C3=O)nc12	nt	-39.5%	i	8.5%	-16.9%	8.4%
Cc1ccc(NC2=C(NC(=O)c3ccccc3)C(=O)c3ccccc3C2=O)cc1Cl	-7.6%	15.8µM*	?	-17.6%	11.2µM*	-16.1%
S=C(N/N=C/c1ccc(Cl)c(Cl)c1)Nc1ccccc1Cl	-30.9%	-52.1%	?	14.6µM*	-1.0%	8.2µM*
Oc1ccc(CNc2ccccc2F)c2cccnc12	17.8µM*!	-24.1%	11.2µM*!	?	7.08µM*	?
Cc1cc(C(=O)NNc2ccc(F)cc2)no1	-7.4%	-2.5%	i	?	-8.6%	5.17µM*
CCOC(=O)c1c(C)[nH]c(C)c1C(=O)COC(=O)c1ccc(Cl)c(S(=O)(=O)NCc2ccccc2)c1	-12.4%	-25.8%	?	18.4µM*	-12.6%	23.1µM*
O=C1NC(=O)C(Cc2ccccc2)(C2CCN(Cc3cccn3-c3cccnc3)CC2)N1 (configuration not stated)	nt	nt	i	nt	nt	nt
Cc1ccc(NC(=S)NNc2ncc(C(F)(F)F)cc2Cl)cc1	16.8µM*	-40.5%	i	?	?	?
Cc1nc2cc(-c3ccccc3)sc2c(=O)n1N	0.891µM*	7.08µM*	i	3.66µM*	-13.5%	3.66µM*

Source: PubChem BioAssay (National Center for Advancing Translational Sciences (NCATS))
